Inconclusive results are not listed. Activity calls are given as the source filed them. Calls come from the whole dose curve; as a rule, active = well fitted cell-killing curve with a large enough effect in the repeat runs; inconclusive = weak or mixed curves; inactive = flat fitted curve, though single readings scatter.
Experiment: qHTS assay to identify small molecule antagonists of the TGF-beta/Smad signaling pathway - cell viability counter screen (AID 1346824); note: nearly all actives have a fitted effect of over 50% in size
Conditions: SBE-bla HEK293T viability, CellTiter-Glo luminescence; series mostly up to 76.8 µM; viability change, negative = cytotoxic: at the top concentration
Excerpt: U.S. Tox21 Program National Center for Advancing Translational Sciences [NCATS] NIH Chemical Genomics Center [NCGC] U.S. Environmental Protection Agency [EPA] National Institutes of Environmental Health Sciences [NIEHS] National Toxicology Program [NTP] U.S. Food and Drug Administration [FDA] Tox21 Assay Overview: Transforming growth factor beta (TGF-beta) superfamily consists of a large number of structurally related dimeric proteins that act as hormones or local mediators in regulating a wide range of biological functions. This superfamily includes TGF-betas themselves, the bone morphogenetic proteins (BMPs) and the activins. These ligands induce oligomerization of serine/threonine receptor kinases and phosphorylate the cytoplasmic signaling molecules of Smad protein family. CellSensor SBE-bla HEK 293T cell line (Life Technologies, Carlsbad, CA), responsive to TGF-beta was used to screen Tox21 10K compound library for identification of agonists/antagonists of the Smad signaling pathway. This cell line contains a beta-lactamase reporter gene under control of the Smad binding element (SBE) stably integrated into HEK 293T cells. Also cytotoxicity of the compounds was tested in parallel by measuring the cell viability using CellTiter-Glo assay system in the same wells.
Tox21 Assay Protocol Summary: SBE-bla HEK 293T cells were dispensed at 4,000/well in 5 uL of assay medium into black wall/clear-bottom 1536-well plates using a Multidrop Combi (ThermoFisher Scientific, Waltham, MA) dispenser. After the assay plates were incubated at 37 C and 5% CO2 for an overnight, 23 nL of compounds dissolved in DMSO, positive controls or DMSO only was transferred to the assay plate by a Pintool station (Kalypsys, San Diego, CA). Compound transfer was followed by the addition of 1 uL of 0.25 ng/mL TGF-beta1 or assay buffer using two separate tips of Flying Reagent Dispenser (FRD, Aurora Discovery, San Diego, CA). The assay plates were incubated at 37 C and 5% CO2 for 5 hr. One uL of LiveBLAzer B/G FRET substrate (Life Technologies) was added using a Flying Reagent Dispenser (FRD, Aurora Discovery, San Diego, CA) and the plates were incubated at room temperature for 2 hr. Fluorescence intensity (405 nm excitation, 460 nm and 530 nm emissions) was measured using an Envision plate reader (PerkinElmer, Shelton, CT). For cytotoxicity read, 4 uL of CellTiter-Glo reagent (Promega Corporation, Madison, WI) was added to each well of the assay plates using FRD. After 30 min incubation at room temperature, the luminescence intensity was measured using ViewLux plate reader (PerkinElmer).
% is set by controls: 0 for no effect and ±100 for the full control effect.

Row | SMILES | viability change, negative = cytotoxic
1 | CCOc1ccccc1OCCN[C@H](C)Cc1ccc(OC)c(S(N)(=O)=O)c1 | 1.32% [at 35.3 µM] (inactive)
2 | C=CCOC(=O)CCCCCCCC | -11% (inactive)
3 | CC(O)CCCCn1c(=O)c2c(ncn2C)n(C)c1=O (stereo not given) | -5.52% [at 35.3 µM] (inactive)
4 | NC(=O)CC[C@@H](N)C(=O)O | 3.83% [at 35.3 µM] (inactive)
5 | COC(=O)c1cc(Cl)c(NC(C)=O)cc1OC | -6.54% [at 35.3 µM] (inactive)
6 | Cc1ccccc1C#N | -4.62% (inactive)
7 | CCCCN1C(=O)c2ccccc2C1=O | -1.85% (inactive)
8 | CCCCC(CC)CCC(CC(C)C)OS(=O)(=O)O (stereo not given) | -2.07% (inactive)
9 | CC(C)C(C)C | -0.386% (inactive)
10 | C[C@@H]1CC[C@@]2(OC1)O[C@H]1C[C@H]3[C@@H]4CC[C@H]5C[C@@H](O)CC[C@]5(C)[C@H]4CC(=O)[C@]3(C)[C@H]1[C@@H]2C | -1.38% [at 6.97 µM] (inactive)
11 | CCC(=O)OCCOc1ccccc1 | 0.448% (inactive)
12 | COc1cc2nc(N3CCN(C(=O)C4CCCO4)CC3)nc(N)c2cc1OC (stereo not given) | 0.29% [at 35.3 µM] (inactive)
13 | CCCCOCCCC | 1.51% (inactive)
14 | CC(=O)c1ccc2ccc3ccccc3c2c1 | 4.28% (inactive)
15 | CCN(CC)CC | 19.4% (inactive)
16 | C/C(Cl)=C/CCl | -0.0237% (inactive)
17 | c1coc(Cn2cccc2)c1 | -0.916% (inactive)
18 | CC(C)C[P+](C)(CC(C)C)CC(C)C | -8.3% (inactive)
19 | COCc1nnc(-c2ccc[n+]([O-])c2)n1-c1c(Cl)c(Cl)cc2[nH]c(=O)c(=O)[nH]c12 | 0.679% (inactive)
20 | C=CCCCCCCCCCCCCCC | -0.4% [at 15.8 µM] (inactive)

Row | SMILES | viability change, negative = cytotoxic
21 | CO/N=C(\C(=O)O)c1csc(NC(=O)CCl)n1 | -7.71% [at 35.3 µM] (inactive)
22 | CCOC(=O)CC(C(C)=O)C(C)=O | 15.4% (inactive)
23 | CCCCCCC(=O)c1ccccc1 | 12% (inactive)
24 | CC1(C)C(=O)C(C)(C)C1=O | 26.3% (inactive)
25 | CC(C)=CCC/C(C)=C\C#N | 1.05% (inactive)
26 | Cc1nnc(C(=O)NC(C)(C)c2nc(C(=O)NCc3ccc(F)cc3)c(O)c(=O)n2C)o1 | 8.47% [at 35.3 µM] (inactive)
27 | CC/C=C/CCCCCCCCCCOC(C)=O | -23.2% (inactive)
28 | C[C@]12C=CC(=O)C=C1[C@@H](F)C[C@@H]1[C@@H]2[C@@H](O)C[C@@]2(C)[C@H]1CC[C@]2(O)C(=O)CO | -0.926% [at 35.3 µM] (inactive)
29 | COc1cc(OC)cc(OC)c1 | 4.7% [at 35.3 µM] (inactive)
30 | CC(C)(C)C(=O)NCCCC(=O)O | 0.692% [at 35.3 µM] (inactive)
31 | COc1ccc2cc(CCC(C)=O)ccc2c1 | -4.95% [at 35.3 µM] (inactive)
32 | CSC(=O)c1cccc2nnsc12 | -16.2% (inactive)
33 | N#CC1(N)CCCCC1 | 1.21% (inactive)
34 | O=C(O)/C=C(\CC(=O)O)C(=O)O | 4.58% [at 35.3 µM] (inactive)
35 | COc1cc(S(N)(=O)=O)cc(C(=O)O)c1OC | 13.7% [at 35.3 µM] (inactive)
36 | CCCC(=O)OC | 7.54% (inactive)
37 | N[C@H]1C(O)O[C@H](CO)[C@@H](O)[C@@H]1O (stereo not given in full) | 6.86% [at 35.3 µM] (inactive)
38 | COC(=O)/C=C(\C)CCC=C(C)C | 2.36% (inactive)
39 | Cc1cc(C)c(C)c(C)c1 | -3.76% (inactive)
40 | CC[C@@]1(c2ccccc2)NC(=O)N(C)C1=O | -10.2% [at 35.3 µM] (inactive)

Reference: PubChem BioAssay (Tox21)
